Here are results for 25 compounds from PubChem BioAssay AID588795 (National Center for Advancing Translational Sciences (NCATS), 2011).

The campaign covered roughly 390,000 compounds. About 1,400 (0.36%) were called active. Where a call stands in place of a potency, no number is given. Another 2% or so got no clear call; they are omitted. Calls come from the whole dose curve; as a rule, active = well fitted inhibition curve with a large enough effect; inconclusive = small, poorly fitted or top-dose-only effect; inactive = no such curve, though single readings can be large or run the other way. The full list was thinned out, with actives kept by preference.
Potency is the fitted concentration of half-maximal effect.

In the test the target is Flap endonuclease 1 (Homo sapiens) (UniProt P39748). The experiment in a line: qHTS Assay for the Inhibitors of Human Flap endonuclease 1 (FEN1). Note: nearly all actives have a fitted effect of over 65% in size. As to conditions: Recombinant FEN1 flap cleavage, fluorescence, 15 min; series mostly up to 114 µM. Summed up: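 Steps: FEN1 (10 nM) dispensed; compound added by pin tool; 15 min at room temperature; substrate added to 50 nM final; reads at 0 min and 15 min; data normalized and fitted (four-parameter Hill).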
Sequence of Flap endonuclease 1 (Homo sapiens) (P39748 whole entry, looked up): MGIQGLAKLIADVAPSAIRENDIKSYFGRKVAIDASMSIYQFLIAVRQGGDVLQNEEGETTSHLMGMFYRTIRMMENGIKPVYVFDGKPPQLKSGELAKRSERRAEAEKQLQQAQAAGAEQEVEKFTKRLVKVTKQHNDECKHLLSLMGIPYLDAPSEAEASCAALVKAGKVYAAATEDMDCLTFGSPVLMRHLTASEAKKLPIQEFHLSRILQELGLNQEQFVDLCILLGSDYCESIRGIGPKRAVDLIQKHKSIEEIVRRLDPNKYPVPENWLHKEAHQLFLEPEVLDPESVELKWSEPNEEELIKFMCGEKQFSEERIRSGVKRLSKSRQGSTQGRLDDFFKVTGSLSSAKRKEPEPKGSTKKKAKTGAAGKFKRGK
Background: qHTS replaces the single test concentration by a dilution series.
On to `Cc1[nH]c2ccccc2c1C(=O)C(=O)N(C)c1ccccc1`, for which the Potency entry is “inactive”.
To `CCOC(=O)C1Nc2ccc(C(F)(F)F)cc2C2C=CCC12` (stereo not given) belongs “inactive”; to `O=C1c2ccccc2C(=O)N1c1ccc(S(=O)(=O)N2CCOCC2)c2ccccc12`, “inactive”; to `Cc1cccc(NC(=O)COC(=O)c2ccccc2OCc2cccc(Br)c2)c1`, “inactive”.
To `CC1=NN(c2ccc(Cl)c(C(=O)O)c2)C(=O)/C1=C/c1ccc(-c2ccccc2[N+](=O)[O-])o1` belongs 28.2 µM (active).
Consider `COc1ccc(Cc2nnc(NC(=O)Cc3cccs3)s2)cc1`, for which the Potency is 56.2 µM (active).
The value for `Cc1ccc(S(=O)(=O)c2c(Nc3cccc(Cl)c3)sc(C(=O)c3ccc4c(c3)OCO4)c2N)cc1` was “inactive”; that for `Cc1ccc(-c2nnc3ccc(SCC(N)=O)nn23)cc1` was “inactive”.
The value for `S=c1[nH]nc(-c2cc(-c3ccsc3)n[nH]2)n1-c1ccccc1` was “inactive”; that for `COc1ccc(C2Nc3ccc(NC(=O)COC(C)=O)cc3C(=O)N2Cc2ccccc2)cc1COc1ccc(NC(C)=O)cc1` (stereo not given) was “inactive”; that for `Cc1cc[n+](C2CCCCC2)cc1` was “inactive”.
For the compound `Clc1cccc[n+]1CCCC[n+]1ccccc1Cl`, the Potency was 79.4 µM (active).
The value for `Cc1ccc(C)c(N2CCN(CCCNC(=O)Nc3ccc(Cl)cc3)CC2)c1` was “inactive”; that for `Cc1cc(-c2n[nH]c(=S)n2/N=C/C(Br)=C/c2ccccc2)n[nH]1` was “inactive”; that for `OC(CBr)CN1CCCCC1` (stereo not given) was “inactive”.
The value for `O=C(NNc1c2ccccc2nc2ccccc12)c1cc2ccccc2cc1O` was 50.1 µM (active); that for `O=C1COc2ccc(-c3csc(-c4ccc(Cl)cc4)n3)cc2N1` was “inactive”.
`O=C(Nc1ccccc1)c1ccccc1OCc1ccccc1`: the Potency result is “inactive”.
The value for `OC(Cc1ccc2ccccc2n1)c1ccc(Cl)c(Cl)c1` (stereo not given) was “inactive”.
Take `C#CCOCCOCCOCCNc1nc(N2CCN(C(=O)[C@H](CCC(=O)O)n3cc(CN)nn3)CC2)nc(N2CCN(C(=O)[C@H](CCC(=O)O)n3cc(CN)nn3)CC2)n1`: the Potency result was “inactive”.
Regarding `O=C(COC(=O)c1ccccc1OCCOc1ccccc1)Nc1cccc(Br)c1`, the Potency result is “inactive”.
For `COc1ccc(CN(Cc2ccccc2)C(=O)c2ccc(O)cc2)cc1COc1ccc(NC(C)=O)cc1`, the Potency entry was “inactive”.
For the compound `CCOc1cc(C(=O)O)ccc1OCCOc1ccccc1`, the Potency result was “inactive”.
For the compound `C#CCOCCOCCOCCNc1nc(N2CCN(C(=O)Cn3cc(CCO)nn3)CC2)nc(N2CCN(C(=O)[C@H](CCCCN)n3cc(CCCC)nn3)CC2)n1`, the Potency entry was “inactive”.
`CCCC(=O)N1CCN(c2nc3c(OC)ccc(C)c3s2)CC1`: the Potency entry was “inactive”.
